# Results taken from PubChem BioAssay (EPA / NIEHS).
# Active and inactive are the calls of the source. How the source made its calls: active means hit-call score of the fitted dose curve at least 0.9, where 1 is the maximum; inactive means score below 0.9.
# Experiments:
# Conditions in all cases: mRNA level, 48 h; actives raise or lower the signal
# [1] = read-out: Cytochrome P450 3A4 (Homo sapiens) (UniProt P08684); test: LTEA_HepaRG_CYP3A4: Life Technologies and Expression Analysis (LTEA) Assay for CYP3A4 using HepaRG (AID 2283487)
# Method in brief: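 In a human hepatic line (HepaRG), duplicate wells were treated 48 h with up to 100 uM chemical in half-log dilutions. Endpoint: CYP3A4 mRNA induction or loss relative to 0.5% DMSO vehicle, by qRT-PCR.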
# [2] = read-out: DNA damage-inducible transcript 3 (DDIT3), DDIT3 (gene 1649); test: LTEA_HepaRG_DDIT3: Life Technologies and Expression Analysis (LTEA) Assay for DNA damage-inducible transcript 3 (DDIT3) using HepaRG (AID 2283488)
# Method in brief: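 qRT-PCR readout (Fluidigm TaqMan), housekeeping-normalized to ACTB, GAPDH, POLR2A. HepaRG cells, 48 h exposure, 8-point half-log series from 100 uM in 0.5% DMSO, duplicates. Gain or loss of signal fitted against DMSO baseline.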
# [3] = read-out: Pro-epidermal growth factor (Homo sapiens) (UniProt P01133); test: LTEA_HepaRG_EGF: Life Technologies and Expression Analysis (LTEA) Assay for Epidermal growth factor (EGF) using HepaRG (AID 2283489)
# Method in brief: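 EGF expression changes in human HepaRG cells are scored by bidirectional fitting relative to 0.5% DMSO controls. Chemicals are tested at eight half-log concentrations up to 100 uM for 48 h in serum-free induction medium.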
# [4] = read-out: Early growth response protein 1 (EGR1) transcription factor, EGR1 (gene 1958); test: LTEA_HepaRG_EGR1: Life Technologies and Expression Analysis (LTEA) Assay for Early growth response protein 1 (EGR1) transcription factor using HepaRG (AID 2283490)
# Method in brief: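 EGR1 expression change in human HepaRG after 48 h chemical exposure, assessed by housekeeping-normalized qRT-PCR; concentration-response up to 100 uM, fitted in both directions against DMSO controls.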
# [5] = read-out: Ezrin (EZR), EZR (gene 7430); test: LTEA_HepaRG_EZR: Life Technologies and Expression Analysis (LTEA) Assay for Ezrin (EZR) using HepaRG (AID 2283491)
# Method in brief: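 Gain or loss of EZR mRNA is scored relative to 0.5% DMSO in human HepaRG cultures treated 48 h with test chemicals in duplicate, eight half-log concentrations from 100 uM.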
# [6] = read-out: Cytochrome P450 3A7 (Homo sapiens) (UniProt P24462); test: LTEA_HepaRG_CYP3A7: Life Technologies and Expression Analysis (LTEA) Assay for CYP3A7 using HepaRG (AID 2283492)
# Method in brief: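 Cells were thawed, plated, cultured 48 h, then treated for a further 48 h with chemicals (eight-point half-log series from 100 uM, 0.5% DMSO). RNA was isolated and CYP3A7 expression quantified by qRT-PCR normalised to ACTB, GAPDH and POLR2A.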
# [7] = read-out: CYP3A5 (gene 1577); test: LTEA_HepaRG_CYP3A5: Life Technologies and Expression Analysis (LTEA) Assay for CYP3A5 using HepaRG (AID 2283493)
# Method in brief: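 qRT-PCR read-out: CYP3A5 transcript in HepaRG lysates, housekeeping-normalized (ACTB/GAPDH/POLR2A), fitted bidirectionally against 0.5% DMSO baseline. Exposure 48 h, eight half-log concentrations up to 100 uM, duplicates.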
# [8] = read-out: Fatty Acid-Binding Protein 1 (FABP1), FABP1 (gene 2168); test: LTEA_HepaRG_FABP1: Life Technologies and Expression Analysis (LTEA) Assay for Fatty Acid-Binding Protein 1 (FABP1) using HepaRG (AID 2283494)
# Method in brief: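 Values reflect bidirectional concentration-response fitting of FABP1 mRNA change against 0.5% DMSO controls. Human HepaRG cultures received eight half-log doses (top 100 uM) for 48 h; expression quantified by TaqMan qRT-PCR with housekeeping-gene normalization.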
# [9] = read-out: Cytochrome P450 4A22 (Homo sapiens) (UniProt Q5TCH4); test: LTEA_HepaRG_CYP4A22: Life Technologies and Expression Analysis (LTEA) Assay for Cytochrome P450 4A22 (CYP4A22) using HepaRG (AID 2283495)
# Method in brief: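 Cryopreserved HepaRG cells, plated and cultured 48 h, then switched to serum-free induction medium and treated 48 h (duplicates, up to 100 uM, half-log steps, 0.5% DMSO). Expression change of CYP4A22 was fitted bidirectionally against vehicle.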
# [10] = read-out: Cytochrome P450 7A1 (Homo sapiens) (UniProt P22680); test: LTEA_HepaRG_CYP7A1: Life Technologies and Expression Analysis (LTEA) Assay for Cytochrome P450 7A1 (CYP7A1) using HepaRG (AID 2283496)
# Method in brief: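 Using 0.5% DMSO as vehicle and baseline, chemicals were tested in duplicate over an 8-point range from 100 uM on HepaRG cells for 48 h; qRT-PCR signals were normalised to ACTB, GAPDH and POLR2A.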
# [11] = read-out: Glutathione S-Transferase (GSTA2), GSTA2 (gene 2939); test: LTEA_HepaRG_GSTA2: Life Technologies and Expression Analysis (LTEA) Assay for Glutathione S-Transferase (GSTA2) using HepaRG (AID 2283497)
# Method in brief: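 Oxidative-stress marker GSTA2 is quantified by TaqMan qRT-PCR in HepaRG cultures treated 48 h across an eight-point range to 100 uM. Expression is normalized to endogenous controls and compared with 0.5% DMSO vehicle.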
# [12] = read-out: Glutamate-cysteine ligase catalytic (GCLC), GCLC (gene 2729); test: LTEA_HepaRG_GCLC: Life Technologies and Expression Analysis (LTEA) Assay for Glutamate-cysteine ligase catalytic (GCLC) using HepaRG (AID 2283498)
# Method in brief: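 Oxidative-stress marker GCLC is measured as mRNA change in human HepaRG liver cells after 48 h chemical treatment in 0.5% DMSO, eight concentrations from 100 uM. Activity is fitted bidirectionally against vehicle.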
# [13] = read-out: growth arrest and DNA damage 45 (GADD45G), GADD45G (gene 10912); test: LTEA_HepaRG_GADD45G: Life Technologies and Expression Analysis (LTEA) Assay for growth arrest and DNA damage 45 (GADD45G) using HepaRG (AID 2283499)
# Method in brief: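 Human hepatic HepaRG line treated 48 h with chemicals (eight concentrations, half-log steps from 100 uM); transcript induction or repression of GADD45G scored by qRT-PCR versus DMSO vehicle.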
# [14] = read-out: Glutamate-cysteine ligase regulatory (GCLM), GCLM (gene 2730); test: LTEA_HepaRG_GCLM: Life Technologies and Expression Analysis (LTEA) Assay for Glutamate-cysteine ligase regulatory (GCLM) using HepaRG (AID 2283500)
# Method in brief: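 HepaRG, 48 h dosing, 100 uM top, half-log x8, 0.5% DMSO vehicle. Readout: GCLM mRNA by TaqMan qRT-PCR, housekeeping-normalized (ACTB/GAPDH/POLR2A). Curves fit bidirectionally vs DMSO baseline.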
# [15] = read-out: Heat shock 70 kDa protein 1 (HSPA1A), gene 3303; test: LTEA_HepaRG_HSPA1A: Life Technologies and Expression Analysis (LTEA) Assay for Heat shock 70 kDa protein 1 (HSPA1A) using HepaRG (AID 2283502)
# Method in brief: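 HepaRG, 48 h exposure, 8-pt half-log CRC from 100 uM in 0.5% DMSO, duplicates. Readout: TaqMan qRT-PCR of HSPA1A mRNA, housekeeping-normalized (ACTB/GAPDH/POLR2A). Bidirectional fit vs 0.5% DMSO baseline.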
# [16] = read-out: Hypoxia-inducible factor 1-alpha (Homo sapiens) (UniProt Q16665); test: LTEA_HepaRG_HIF1A: Life Technologies and Expression Analysis (LTEA) Assay for Hypoxia-inducible factor 1 (HIF1A) Trancription factor using HepaRG (AID 2283503)
# Method in brief: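 Gain- or loss-of-signal HIF1A mRNA changes are fitted against a DMSO baseline. HepaRG cultures receive eight concentrations, highest 100 uM, for 48 h in serum-free induction medium with 0.5% DMSO.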
# [17] = read-out: 3-Hydroxy-3-Methylglutaryl-CoA Synthase 2 (HMGCS2), HMGCS2 (gene 3158); test: LTEA_HepaRG_HMGCS2: Life Technologies and Expression Analysis (LTEA) Assay for 3-Hydroxy-3-Methylglutaryl-CoA Synthase 2 (HMGCS2) using HepaRG (AID 2283504)
# Method in brief: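 Expression of HMGCS2 in human HepaRG liver cells is measured by qRT-PCR 48 h after dosing (highest 100 uM, half-log series, 0.5% DMSO). Values come from bidirectional concentration-response fitting with DMSO as baseline.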
# [18] = read-out: Insulin Like Growth Factor 1 (IGF1), IGF1 (gene 3479); test: LTEA_HepaRG_IGF1: Life Technologies and Expression Analysis (LTEA) Assay for Insulin Like Growth Factor 1 (IGF1) using HepaRG (AID 2283506)
# Method in brief: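 qRT-PCR readout of IGF1 mRNA, normalized to three housekeeping genes, after 48 h chemical exposure of HepaRG cells. Concentrations: 8-point half-log series, top 100 uM, 0.5% DMSO vehicle. Gain or loss fitted against DMSO baseline.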
# [19] = read-out: Glutathione S-transferase M3 (GSTM3), GSTM3 (gene 2947); test: LTEA_HepaRG_GSTM3: Life Technologies and Expression Analysis (LTEA) Assay for Glutathione S-transferase M3 (GSTM3) using HepaRG (AID 2283501)
# Method in brief: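 Changes in GSTM3 expression, an oxidative-stress marker, were scored by bidirectional curve fitting against 0.5% DMSO vehicle. Human HepaRG cultures received chemicals for 48 h in duplicate, highest concentration 100 uM with half-log dilutions.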
# [20] = read-out: HGF (gene 3082); test: LTEA_HepaRG_HGF: Life Technologies and Expression Analysis (LTEA) Assay for Hepatocyte Growth Facto (HGF) using HepaRG (AID 2283505)
# Method in brief: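 Gain or loss of HGF mRNA in human HepaRG liver cells after 48 h chemical exposure; eight concentrations up to 100 uM with 0.5% DMSO vehicle, quantified by TaqMan qRT-PCR.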
# Sequence of Cytochrome P450 3A4 (Homo sapiens) (P08684 whole entry, looked up): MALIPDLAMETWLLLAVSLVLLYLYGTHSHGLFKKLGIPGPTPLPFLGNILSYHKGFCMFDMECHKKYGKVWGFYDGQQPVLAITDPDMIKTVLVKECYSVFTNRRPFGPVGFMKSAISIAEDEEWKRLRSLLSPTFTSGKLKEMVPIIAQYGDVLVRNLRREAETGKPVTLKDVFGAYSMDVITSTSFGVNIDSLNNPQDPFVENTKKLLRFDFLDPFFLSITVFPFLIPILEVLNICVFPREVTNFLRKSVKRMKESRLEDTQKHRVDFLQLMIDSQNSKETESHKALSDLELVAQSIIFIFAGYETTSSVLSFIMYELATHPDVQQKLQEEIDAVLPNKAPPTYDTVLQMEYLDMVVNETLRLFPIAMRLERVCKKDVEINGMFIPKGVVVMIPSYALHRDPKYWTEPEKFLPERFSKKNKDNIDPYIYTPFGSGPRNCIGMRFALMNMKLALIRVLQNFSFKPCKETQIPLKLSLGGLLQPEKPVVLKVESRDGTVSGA
# Sequence of Hypoxia-inducible factor 1-alpha (Homo sapiens) (Q16665 whole entry, looked up): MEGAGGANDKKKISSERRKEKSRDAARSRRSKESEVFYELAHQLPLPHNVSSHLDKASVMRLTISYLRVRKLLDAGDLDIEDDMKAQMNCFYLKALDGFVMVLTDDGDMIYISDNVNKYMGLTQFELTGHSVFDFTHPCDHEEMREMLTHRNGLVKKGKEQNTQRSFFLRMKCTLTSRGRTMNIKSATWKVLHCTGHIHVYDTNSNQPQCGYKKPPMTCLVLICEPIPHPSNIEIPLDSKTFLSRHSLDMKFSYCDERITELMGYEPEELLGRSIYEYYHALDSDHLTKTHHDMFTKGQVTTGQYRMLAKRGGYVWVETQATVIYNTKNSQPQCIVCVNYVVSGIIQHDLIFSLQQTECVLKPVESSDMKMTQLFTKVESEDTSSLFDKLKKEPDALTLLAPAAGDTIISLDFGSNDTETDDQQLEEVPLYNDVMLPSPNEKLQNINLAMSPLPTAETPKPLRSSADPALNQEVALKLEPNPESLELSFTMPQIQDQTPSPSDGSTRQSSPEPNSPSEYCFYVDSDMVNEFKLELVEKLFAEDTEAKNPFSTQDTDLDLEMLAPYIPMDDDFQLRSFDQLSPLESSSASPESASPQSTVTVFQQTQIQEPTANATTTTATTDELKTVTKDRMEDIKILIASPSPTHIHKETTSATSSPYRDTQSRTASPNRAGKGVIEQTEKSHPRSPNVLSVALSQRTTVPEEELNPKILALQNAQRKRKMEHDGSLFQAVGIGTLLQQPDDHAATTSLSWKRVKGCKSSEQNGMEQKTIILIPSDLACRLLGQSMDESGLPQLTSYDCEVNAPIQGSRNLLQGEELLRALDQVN
# Sequence of Cytochrome P450 3A7 (Homo sapiens) (P24462 whole entry, looked up): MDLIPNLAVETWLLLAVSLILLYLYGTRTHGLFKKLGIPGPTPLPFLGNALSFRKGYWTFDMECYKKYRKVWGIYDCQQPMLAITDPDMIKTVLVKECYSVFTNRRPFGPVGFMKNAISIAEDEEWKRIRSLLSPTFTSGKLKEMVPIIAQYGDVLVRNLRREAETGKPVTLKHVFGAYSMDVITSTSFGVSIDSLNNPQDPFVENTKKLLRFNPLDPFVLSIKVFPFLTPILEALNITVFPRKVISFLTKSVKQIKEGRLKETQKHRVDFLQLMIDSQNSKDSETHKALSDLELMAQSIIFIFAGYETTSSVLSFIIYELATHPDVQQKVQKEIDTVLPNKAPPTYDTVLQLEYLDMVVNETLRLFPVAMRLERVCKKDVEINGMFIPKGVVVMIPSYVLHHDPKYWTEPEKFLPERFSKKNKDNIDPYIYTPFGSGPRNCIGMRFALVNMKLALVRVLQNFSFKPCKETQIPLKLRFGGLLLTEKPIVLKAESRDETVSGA
smiles,measurement,setting,value
CCOP(=O)(SC(C)CC)N1CCSC1=O (stereo not given),AC50,[1],16.1 µM (active)
same,outcome,[2],inactive
same,outcome,[3],inactive
same,outcome,[4],inactive
same,outcome,[5],inactive
same,outcome,[6],inactive
same,outcome,[7],inactive
same,AC50,[8],16.1 µM (active)
same,AC50,[9],12.6 µM (active)
same,AC50,[10],32.3 µM (active)
same,outcome,[11],inactive
same,outcome,[12],inactive
same,outcome,[13],inactive
same,outcome,[14],inactive
same,outcome,[15],inactive
same,outcome,[16],inactive
same,AC50,[17],21.3 µM (active)
same,AC50,[18],21 µM (active)
COc1ccc(C(=CC(=O)N2CCOCC2)c2ccc(Cl)cc2)cc1OC,AC50,[1],9.63 µM (active)
same,outcome,[2],inactive
same,outcome,[3],inactive
same,outcome,[5],inactive
same,outcome,[6],inactive
same,outcome,[7],inactive
same,outcome,[8],inactive
same,AC50,[9],50 µM (active)
same,outcome,[10],inactive
same,outcome,[11],inactive
same,outcome,[12],inactive
same,outcome,[13],inactive
same,outcome,[14],inactive
same,outcome,[19],inactive
same,outcome,[15],inactive
same,outcome,[16],inactive
same,outcome,[17],inactive
same,outcome,[20],inactive
same,AC50,[18],14.1 µM (active)
CC(C)=CC1C(C(=O)OCN2C(=O)C3=C(CCCC3)C2=O)C1(C)C (stereo not given),outcome,[1],inactive
same,outcome,[2],inactive
same,outcome,[3],inactive
same,outcome,[4],inactive
same,outcome,[5],inactive
same,outcome,[7],inactive
same,outcome,[8],inactive
same,outcome,[9],inactive
same,outcome,[10],inactive
same,outcome,[11],inactive
same,outcome,[12],inactive
same,outcome,[13],inactive
same,outcome,[14],inactive
same,outcome,[19],inactive
same,outcome,[15],inactive
same,outcome,[16],inactive
same,outcome,[17],inactive
same,outcome,[20],inactive
same,outcome,[18],inactive
CCc1cccc(CC)c1N(COC)C(=O)CCl,outcome,[1],inactive
same,outcome,[2],inactive
same,outcome,[3],inactive
same,outcome,[4],inactive
same,outcome,[5],inactive
same,outcome,[7],inactive
same,outcome,[8],inactive
same,outcome,[9],inactive
same,outcome,[10],inactive
same,outcome,[11],inactive
same,outcome,[12],inactive
same,outcome,[13],inactive
same,outcome,[14],inactive
same,outcome,[19],inactive
same,outcome,[15],inactive
same,outcome,[16],inactive
same,outcome,[17],inactive
same,outcome,[20],inactive
same,outcome,[18],inactive
